Data as given in the supplement of paper PMC12636033.
± gives the standard deviation of the averaged measurements. Whole data set: some 33,000 sequences, median “E-score (rank enrichment, -0.5 to 0.5)” near -0.0075, cut for the highest 2% near 0.23. This excerpt belongs to a sample that is enriched for the highest values.

What follows are sequences tested on WT Max(13-93) synthetic (M65Nle) (assay: PBM 8-mer E-score (E-score (rank enrichment, -0.5 to 0.5)); higher = stronger preferential binding).
Method: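 Protein binding microarray (universal PBM chip covering all 10-mers in fixed probe flanks) with chemically synthesized human Max(13-93) bHLH-LZ analogs (not full-length Max) bearing noncanonical residues (hArg, Tha, Aib, Nle at 65) and aromatic Cys staples. Read-out per 8-mer (and its reverse complement): E-score (rank-based enrichment, -0.5 to 0.5) and Z-score of median probe intensity.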

| Sequence | PBM 8-mer E-score |
| --- | --- |
| CTGCAGAA | -0.039 ± 0.059 |
| ATAAGTTA | 0.258 ± 0.062 |
| CGTGCACA | 0.176 ± 0.0077 |
| GGCGTGCA | 0.0504 ± 0.037 |
| ATCACGAA | 0.0216 ± 0.013 |
| AAGTGCAT | 0.115 ± 0.097 |
| GGAAAGCA | -0.0514 ± 0.036 |
| CCTCCCCC | -0.0244 ± 0.2 |
| GTATAACA | 0.202 ± 0.035 |
| CTACTAAC | 0.279 ± 0.095 |
| AACATACA | 0.26 ± 0.062 |
| ATTAATTA | 0.235 ± 0.13 |
| ATGTAATA | 0.25 ± 0.011 |
| TCAAACCA | 0.172 ± 0.063 |
| TCGCATCA | 0.046 ± 0.015 |
| GCGGTACC | -0.176 ± 0.019 |
| CCGTGTCA | 0.0378 ± 0.022 |
| ACGCATTC | -0.0561 ± 0.13 |
| AATGTATA | 0.211 ± 0.048 |
| CCAGTGGG | -0.122 ± 0.16 |
| CGGGTCAA | -0.125 ± 0.03 |
| AAACAGTT | 0.0134 ± 0.022 |

| Sequence | PBM 8-mer E-score |
| --- | --- |
| CATAACAG | 0.125 ± 0.021 |
| AAATGTTA | 0.127 ± 0.032 |
| AATAATGA | 0.259 ± 0.073 |
| TTGCTAAA | -0.0675 ± 0.037 |
| CATGACAC | 0.29 ± 0.036 |
| GTATCATA | 0.248 ± 0.1 |
| CTTATAGC | -0.0275 ± 0.032 |
| TTACATAA | 0.136 ± 0.048 |
| ACTCTCTG | -0.0092 ± 0.11 |
| CGCAAGAA | -0.121 ± 0.097 |
| ACGTGGAA | 0.271 ± 0.053 |
| ATTACCCA | 0.146 ± 0.11 |
| AAGTGTAT | 0.149 ± 0.018 |
| ACATATCG | 0.0595 ± 0.028 |
| GGTGTGTA | 0.0087 ± 0.0056 |
| CTAACCAC | 0.139 ± 0.0048 |
| GGACTGCA | -0.017 ± 0.043 |
| GAACACTC | -0.0859 ± 0.0037 |
| CCAAACCA | 0.037 ± 0.03 |
| GAAGAATA | 0.104 ± 0.034 |
| ACACGTGA | 0.4747 ± 0.0033 |
| CTCATAGC | -0.112 ± 0.12 |

| Sequence | PBM 8-mer E-score |
| --- | --- |
| ATTGTCTC | -0.142 ± 0.088 |
| ATCACATA | 0.175 ± 0.13 |
| AGGTGTGG | 0.0754 ± 0.09 |
| CATTTTCA | 0.063 ± 0.11 |
| ACAATGAG | 0.137 ± 0.029 |
| ACCATTAA | 0.284 ± 0.11 |
| ATATTATC | 0.138 ± 0.011 |
| ACCTCAAG | 0.0864 ± 0.0059 |
| AGTAGCGC | -0.0656 ± 0.04 |
| AGCGATGA | -0.182 ± 0.065 |
| AACATAAA | 0.225 ± 0.066 |
| AAACGTGT | 0.166 ± 0.05 |
| ATTTCGCG | 0.16 ± 0.065 |
| AAGTGTAG | 0.111 ± 0.079 |
| ATGTCCAC | 0.113 ± 0.011 |
| ATCTTACG | -0.013 ± 0.042 |
| CACGCGAC | 0.271 ± 0.066 |
| GACGTGCA | 0.132 ± 0.021 |
| CTGTAAAA | 0.0812 ± 0.032 |
| ATCAAGCA | 0.113 ± 0.0099 |
| CTGCATTA | 0.0253 ± 0.0015 |
| CTATGTGA | 0.0181 ± 0.018 |

| Sequence | PBM 8-mer E-score |
| --- | --- |
| CGTATCCC | -0.27 ± 0.076 |
| GGTATCTA | 0.0126 ± 0.011 |
| CATGTGCG | 0.296 ± 0.028 |
| ACAATGAC | 0.0383 ± 0.055 |
| AAGCACGG | 0.0974 ± 0.06 |
| AACGCTCG | -0.131 ± 0.017 |
| AGGTTTAA | 0.0368 ± 0.0029 |
| AAATTCGG | 0.0747 ± 0.038 |
| CAAATCGA | -0.0111 ± 0.037 |
| CGCACTGA | -0.179 ± 0.032 |
| ATATGTTA | 0.284 ± 0.051 |
| CCTCAAAA | 0.192 ± 0.0034 |
| AAGAACAT | 0.2472 ± 0.0023 |
| ATACTGTG | 0.012 ± 0.036 |
| CCGGCGTA | -0.17 ± 0.049 |
| CTATATGC | 0.168 ± 0.083 |
| TAGGTAAA | -0.0909 ± 0.038 |
| GATACCAC | 0.0906 ± 0.0058 |
| GATGAATA | 0.272 ± 0.022 |
| AGCCTGAC | -0.0941 ± 0.14 |
